Assay outcomes deposited in PubChem BioAssay by National Center for Advancing Translational Sciences (NCATS).
Compounds with a hit are over-represented: about 12% of the library has one in this group of screens.
PLK1 PBD inh – PLK1 (human) polo-box domain binding inhibition. P53350. Plk1 PBD binding of FITC phosphopeptide, fluorescence polarization. Potency, µM, inactives show max response, negative = inhibition, usual class: inhibitors. 2.8% of 360,000 active. AID 720504; further: potency means the concentration at half of the fitted maximal effect; series mostly up to about 57 µM; on the % scale 0 is the no-effect control and ±100 the full control effect; nearly all actives have a fitted effect of over 65% in size
PI5P4Ka inh – blocks human PI5P4K alpha kinase activity | PI5P4Kalpha enzyme, ADP-Glo luminescence, 60 min; active compounds read low | 1.2% of 330,000 active | max response, %; active means max response of -50% or lower; inconclusive means between -30% and -50%; inactive means -30% or higher; further: value at the top dose of about 77 µM; on the % scale 0 is the no-effect control and ±100 the full control effect
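Controls without substrate or without enzyme flank wells where PI5P4Kalpha converts substrate using 5 microM ATP (final). Incubation lasts 60 minutes at room temperature; ADP formed is read by ADP-Glo luminescence.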
JMJD2A Tudor – JMJD2A Tudor domain (human) inhibition. Potency, µM (titrated, usually from 114 µM), for inactives: at the highest dose activity change, negative = inhibition, actives largely listed as inhibitors. 4.4% of 390,000 active. AlphaScreen JMJD2A-Tudor / H3K4me3 peptide binding. O75164; further: potency means the concentration at half of the fitted maximal effect; on the % scale 0 is the no-effect control and ±100 the full control effect; nearly all actives have a fitted effect of over 50% in size
BAZ2B inh – inhibitors of human BAZ2B bromodomain | Q9UIF8 | AlphaScreen BAZ2B-H3K14Ac peptide displacement | Potency, µM (doses to about 114 µM), for the others: at the top dose activity change, negative = inhibition, actives largely listed as inhibitors | 4.4% of 360,000 active | AID 504333; further: potency means the concentration at half of the fitted maximal effect; on the % scale 0 is the no-effect control and ±100 the full control effect; nearly all actives have a fitted effect of over 60% in size
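Protein-peptide AlphaScreen: BAZ2B 50 nM, b-H3K14Ac 50 nM, 1x PBS pH 7.4 + 0.01% Tween-20. Preincubation 30 min RT; cpd 30 min RT (top 110 uM); beads 20 min RT, light-protected.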
G9a block – G9a (human) methyltransferase inhibition; Q96KQ7; G9a H3K9 monomethylation, AlphaScreen, 2 h; Potency, µM (highest dose often 102 µM), for the others: at the highest dose activity, negative = inhibition, actives largely listed as inhibitors; 8.8% of 350,000 active; AID 504332; further: potency means the concentration at half of the fitted maximal effect; on the % scale 0 is the no-effect control and ±100 the full control effect; nearly all actives have a fitted effect of over 75% in size
Target sequence (Q96KQ7 913-1193 limits assumed): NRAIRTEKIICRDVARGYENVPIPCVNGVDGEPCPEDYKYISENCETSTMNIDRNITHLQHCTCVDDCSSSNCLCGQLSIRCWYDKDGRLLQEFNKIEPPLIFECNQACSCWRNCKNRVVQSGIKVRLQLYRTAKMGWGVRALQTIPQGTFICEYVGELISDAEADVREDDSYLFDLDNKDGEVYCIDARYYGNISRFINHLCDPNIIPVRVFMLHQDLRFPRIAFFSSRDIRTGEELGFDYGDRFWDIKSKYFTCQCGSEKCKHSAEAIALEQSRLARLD
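AlphaScreen detection with an anti-monomethyl H3K9 antibody quantified product after a 2 h room-temperature reaction containing 500 nM biotinylated H3K9 peptide, 20 µM SAM and 20 nM enzyme, which had been preincubated 15 min with compound.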
HP1b binding inh – blocks HP1-beta chromodomain binding to methylated histone tails | P83916 | AlphaScreen HP1-beta / biotin-H3K9me3 peptide binding | Potency, µM (highest dose often 114 µM), without a hit: at the highest dose activity change, negative = inhibition, actives largely listed as inhibitors | 0.56% of 390,000 active; further: potency means the concentration at half of the fitted maximal effect; nearly all actives have a fitted effect of over 70% in size
Target sequence (P83916 whole entry, looked up): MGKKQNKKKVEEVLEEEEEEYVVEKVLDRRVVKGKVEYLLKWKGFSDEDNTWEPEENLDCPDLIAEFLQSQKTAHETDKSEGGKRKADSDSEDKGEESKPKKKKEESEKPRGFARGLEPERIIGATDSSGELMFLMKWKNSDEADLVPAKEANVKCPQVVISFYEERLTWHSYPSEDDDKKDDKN
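Compound inhibition of the preformed complex between 50 nM HP1-beta and 50 nM biotinylated H3K9me3 peptide was read by AlphaScreen. Buffer was PBS pH 7.4 with 0.01% Tween-20. Incubations ran 30 min at room temperature, with 10 ug/mL donor/acceptor beads.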
The depositor's hits bear a star; ? = inconclusive; . = no result shown; ! = not active in a repeat; [ ] = another dose, or the depositor's remark. Unless noted, the call rests on the fitted dose curve; in most records, active means well fitted curve in the direction sought with a large enough effect; inconclusive means small, poorly fitted or top-dose-only effect, or another doubt; inactive means no such curve, though single readings can be large; an effect the other way counts as inactive or inconclusive.

SMILES	PLK1 PBD inh	PI5P4Ka inh	JMJD2A Tudor	BAZ2B inh	G9a block	HP1b binding inh
O=S1(=O)N(Cc2ccccc2Cl)CCCN1Cc1ccccc1Cl	.	.	84%	76%	109%[59 µM]	95%
C=CCN(C1=NCCN1)c1c(Cl)cccc1Cl	.	.	.	.	6%[59 µM]	.
CCCCCCCCCCCCCCCCOC[C@@H](COP(=O)([O-])OCC[N+](C)(C)C)OC(C)=O	.	.	.	.	3%[59 µM]	.
COc1ccc(-c2nc(CN3C(=O)CN=C(c4ccccc4)c4cc(Cl)ccc43)c(C)o2)cc1	.	.	4%	-10%	-35%[59 µM]	43%
C[N+](C)(C)CCCCCCCCCC[N+](C)(C)C	1%	2	-2%	0%	20%[59 µM]	51%
Cc1cc2ccccc2n1CCNC(=O)COc1ccccc1	-23%	1	20µM*	?	50µM*	?
COc1cc(-c2ccc(N)c(OC)c2)ccc1N	-14%	-1	?	50µM*	0%[0.501 µM]	?
CC(=O)Nc1cc(-c2ccc(C(=O)NC3CC3)cc2)cn2c(-c3ccc(F)c(Cl)c3)cnc12	?	-30	.	.	.	.
COc1ccc(NC(=O)N2CCCC3(CCN(C(=O)Oc4ccccc4)CC3)C2)cc1	.	.	.	.	-24%[12.7 µM]	.
CCOC(=O)c1ccc(N2C(=O)c3n[nH]c(-c4cccs4)c3C2c2ccc(C(C)(C)C)cc2)cc1 (centres undefined)	.	.	?	.	?	-4%
Cc1cccc(N2C(=O)NC(=O)/C(=C/c3ccc(N4CCOCC4)cc3)C2=O)c1	12µM*	-24	-12%	.	?	23%
CCCc1[nH][nH]c(=O)c1C(c1ccc(Cl)cc1)C(C#N)C#N (centres undefined)	21µM*	.	?	-6%	?	15%
CN1CCc2cc3c(cc2[C@@H]1[C@@H]1OC(=O)c2c1ccc1c2OCO1)OCO3	.	.	.	.	23%[21.5 µM]	.
CCN(CC)P(c1n(C)cc[n+]1C)N(CC)CC	-26%	-8	22µM*	-18%	?	?
COC(=O)C1=Nc2ccccc2/C1=C\c1c(O)n(C)c(=O)n(C)c1=O	4.7µM*	-70*	-7%	-22%	?	42%
COC(=O)[C@@]1(Cc2ccc(F)cc2)[C@H]2c3cc(C(=O)N(C)C)[nH]c3C[C@H]2CN1C(=O)c1ccccc1	4%	-1	-20%	50µM*	?	10%
O=C(Nc1cccc(F)c1)N1CC2(CCN(C(=O)Oc3ccccc3)CC2)C1	.	.	.	.	-2%[12.7 µM]	.
C[C@@]12CC[C@H]3[C@@H](CC[C@@H]4C[C@H]5S[C@H]5C[C@]43C)[C@H]1CC[C@H]2O	.	.	.	.	5%[21.5 µM]	.
CCOP(=O)(CCP(=O)(OCC)OCC)OCC.C[CH2][Sn]([Cl])([Cl])[CH2]C	8.4µM*	-1	-2%	.	.	21%
Cc1nccc2c1[nH]c1ccc(Br)cc12	5%	29	-21%	12%	12%[12.7 µM]	7%
CN[C@@H](C)[C@H]1CC[C@@H](N)[C@@H](O[C@@H]2[C@@H](O)[C@@H](O[C@H]3OC[C@@](C)(O)[C@@H](NC)[C@@H]3O)[C@H](N)C[C@@H]2N)O1 (tested in a mixture with another compound)	.	.	.	.	31%[21.5 µM]	.
COc1cc(OC)c(OC)cc1/C=C1/C(=O)NC(=O)N(Cc2ccccc2)C1=O	?	?	-19%	-18%	50µM*	22%
O=C(c1ccc(CNS(=O)(=O)c2ccc(Br)cc2)cc1)N1CCC2(CC1)OCCO2	4%	-1	9%	-7%	7%	15%
O=C1NC(=O)N(Cc2ccccc2)C(=O)/C1=C/C=C/c1ccco1	122%	-53*	-30%	35µM*	.	0%
COc1ccc(/C=C2/C(=O)NC(=O)N(c3ccccc3)C2=O)cc1CN1C(=O)c2ccccc2C1=O	6µM*	-53*	-35%	?	-111%[59 µM]	20%
SMILES	PLK1 PBD inh	PI5P4Ka inh	JMJD2A Tudor	BAZ2B inh	G9a block	HP1b binding inh
CC(C)NCC(O)c1ccccc1Cl (centres undefined)	.	.	.	.	-4%[12.7 µM]	.
COc1ccc(-n2c(/C=C\c3ccccc3F)nc3ccccc3c2=O)cc1OC	.	.	-19%	0%	0%[59 µM]	2%
CC1C(c2ccccc2)OC(=O)N1C (centres undefined)	-10%	-9	-12%	.	.	12%[57 µM]
CC1=C(C(=O)O)N2C(=O)C(NC(=O)Cc3ccccc3)C2SC1 (centres undefined)	-7%	-2	8%	-29%	10µM*	42%
CC(=O)O[C@H]1C[C@@H]2CC[C@@H]3[C@H](CC[C@@]4(C)[C@H]3C[C@H]([N+]3(C)CCCCC3)[C@@H]4OC(C)=O)[C@@]2(C)C[C@@H]1[N+]1(C)CCCCC1	-11%	2	-11%	.	5%[59 µM]	20%
c1ccc2c(CN3CCCCCCC3)c[nH]c2c1	-2%	-2	28µM*	-5%	?	-9%
O=C1NC(=O)C2(Cc3ccccc3N3CCCC32)C(=O)N1c1ccc(Cl)cc1 (centres undefined)	-18%	.	?	12%	20µM*	15%
NC(=O)C1=CN(C2OC(COP(=O)(O)OP(=O)(O)OC[C@H]3O[C@@H](n4cnc5c(N)ncnc54)[C@H](OP(=O)(O)O)[C@@H]3O)C(O)C2O)C=CC1 (some centres undefined)	.	.	.	.	11µM*	.
O=P(Nc1c(Cl)cccc1Cl)(c1ccccc1)c1nc2c(s1)CCCC2 (centres undefined)	0%	.	-11%	-7%	12%[0.0925 µM]	46%
CCN1CCN(C(=O)Cc2ccccc2OC)CC1	-6%	6	-8%	-25%	-4%	34%
O=C1CC2(CCCC2)CC(=O)N1CCCCN1CCN(c2ncccn2)CC1	-4%	3	-3%	-2%	13µM*!	40%
COC(=O)C1=C(c2cccc(OCc3ccccc3)c2)C[C@@H]2CC[C@H]1N2C(=O)NCc1ccc(C(C)(C)C)cc1	-9%	1	-25%	-4%	2%[0.501 µM]	21%
Cn1c(=O)c2[nH]cnc2n(C)c1=O	-1%	4	-15%	?	3.4µM*!	-26%
COc1cc(OC2CCN(C(C)=O)CC2)ccc1C(=O)N1CCC(N2C(=O)OCc3ccccc32)CC1	.	.	.	.	33%[59 µM]	.
COc1ccc(NC(=O)CSc2oc(-c3cccs3)nc2S(=O)(=O)c2ccccc2)c(OC)c1	.	.	?	-19%	?	?
O=C1NC(=S)N(c2ccccc2)C(=O)C1C(c1ccncc1)C1C(=O)NC(=S)N(c2ccccc2)C1=O (centres undefined)	-5%	?	-25%	-28%	45µM*	29%
Cc1ccccc1C1=NCC(=O)N(CC(=O)NCc2ccco2)c2sc3c(c21)CCCC3	-14%	.	89µM*	-34%	-16%[12.7 µM]	-16%
Cc1cccc(C)c1N1CCN(c2c(C)cccc2C)CC1	-12%	10	3%	9%	40µM*	71%
c1ccc2sc(C3(NCC4CC4)CCCCC3)cc2c1	.	.	.	.	10%[59 µM]	.
